Screening data deposited in PubChem by National Center for Advancing Translational Sciences (NCATS).
Sampled rows, rich in hits. Any-hit rate of the full collection: about 5.4%.
CtBP-E1A blk = qHTS Assay for Inhibitors of the CtBP/E1A Interaction; AID 651724, 2012; 0.49% of 340,000 active; activity change, % (no concentration beside the values); AlphaScreen GST-E1A/His-CtBP binding, 1536-well; stronger effect = lower value; CtBP / adenovirus E1A interaction (AlphaScreen); in the data active = activity change below about -65%; inconclusive = mostly about -30% to -63%; note: % is set by controls: 0 for no effect and ±100 for the full control effect
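Steps: dispense buffer (Tris pH 8.0, NaCl 300 mM, TCEP 1 mM, BSA, Tween 20); add 5X protein mix (GST-E1A, His-CtBP, 125 nM each); pin 23 nL compound; 2 h at 37 °C, dark; add 5X beads (50 ug/mL); 1 h; read.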
Six1-Eya2 blk = qHTS Assay for Inhibitors of the Six1/Eya2 Interaction. Homeobox protein SIX1 (Homo sapiens) + Protein phosphatase EYA2 (Homo sapiens), …. AlphaScreen GST-Six1/His-Eya2 binding, biochemical; stronger effect = lower value. activity change, % (concentration not given with the values). 0.56% of 360,000 active; in the data active = activity change below about -65%; inconclusive = mostly about -30% to -63%; note: % is set by controls: 0 for no effect and ±100 for the full control effect
Target sequence (O00167 whole entry, looked up): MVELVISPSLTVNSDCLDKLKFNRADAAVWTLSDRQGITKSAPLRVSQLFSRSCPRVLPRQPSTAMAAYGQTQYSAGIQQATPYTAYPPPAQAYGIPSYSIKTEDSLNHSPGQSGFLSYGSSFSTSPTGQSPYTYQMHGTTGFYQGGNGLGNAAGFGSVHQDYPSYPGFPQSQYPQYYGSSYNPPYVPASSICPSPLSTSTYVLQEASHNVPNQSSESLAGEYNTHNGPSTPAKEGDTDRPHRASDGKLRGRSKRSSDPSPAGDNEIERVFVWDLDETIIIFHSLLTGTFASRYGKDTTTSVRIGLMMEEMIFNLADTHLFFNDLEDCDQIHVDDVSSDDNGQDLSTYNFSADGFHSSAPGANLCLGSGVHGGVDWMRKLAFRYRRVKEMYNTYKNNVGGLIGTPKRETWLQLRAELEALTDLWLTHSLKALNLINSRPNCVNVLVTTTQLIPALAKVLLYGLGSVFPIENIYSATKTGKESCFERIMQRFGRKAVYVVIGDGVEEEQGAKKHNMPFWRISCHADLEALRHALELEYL
Target sequence (Q15475 whole entry, looked up): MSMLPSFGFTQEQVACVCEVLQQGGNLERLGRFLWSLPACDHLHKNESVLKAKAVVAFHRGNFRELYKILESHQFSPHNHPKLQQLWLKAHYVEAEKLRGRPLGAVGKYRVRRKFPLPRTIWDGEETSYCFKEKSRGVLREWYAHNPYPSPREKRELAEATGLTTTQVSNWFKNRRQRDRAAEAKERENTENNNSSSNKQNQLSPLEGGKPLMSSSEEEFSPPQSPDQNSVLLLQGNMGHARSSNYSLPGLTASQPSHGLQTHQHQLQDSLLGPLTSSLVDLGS
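Homogeneous AlphaScreen proximity assay pairing GST-Six1 with His-tagged Eya2 (added as 5X mix: 250 nM and 500 nM) in 50 mM Tris pH 8.0, 300 mM NaCl, 1 mM TCEP. Glutathione donor and nickel acceptor beads; 1 h, 37 °C, dark.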
Gal4-VP16 FLuc = VP16 counterscreen qHTS for inhibitors of ROR gamma transcriptional activity. 3.5% of 310,000 active. Potency, µM (doses to about 53.6 µM), inactives show top-dose activity, negative = inhibition, actives largely listed as inhibitors. Drosophila S2 Gal4-VP16 UAS-luciferase, luminescence, 20 h. AID 2546, 2010;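 note: Gal4-VP16 expression switched on by copper sulfate through the metallothionein promoter; potency is the fitted concentration of half-maximal effect; % is set by controls: 0 for no effect and ±100 for the full control effect; nearly all actives have a fitted effect of over 50% in size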
RORg inh = qHTS for inhibitors of ROR gamma transcriptional activity; Nuclear receptor ROR-gamma (Mus musculus), P51450; Drosophila S2 Gal4-RORgamma UAS-luciferase reporter, 20 h; Potency, µM (highest dose often 53.6 µM), without a hit: at the top dose activity change, negative = inhibition, usual class: inhibitors; 5.4% of 310,000 active; AID 2551, 2010; note: potency is the fitted concentration of half-maximal effect; % is set by controls: 0 for no effect and ±100 for the full control effect; nearly all actives have a fitted effect of over 60% in size
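Drosophila Schneider cells stably carrying a metallothionein-driven Gal4 DBD–ROR gamma fusion and a UAS-Photinus luciferase reporter were exposed to compound for 1 hr, then induced with copper sulfate (700 uM final) for 20 hr at ambient temperature before luminescence reading.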
p53 reactivation = qHTS assay for re-activators of p53 using a Luc reporter; Potency, µM (titrated, usually from 92.2 µM), for the others: at the highest dose activity change, positive = activation, most hits filed as activators; H1299 p53-A138V BP100-luciferase reporter, luminescence, 24 h; AID 504706, 2011; 0.063% of 320,000 active; note: potency is the fitted concentration of half-maximal effect; % of control where 0% means no effect; nearly all actives have a fitted effect of over 45% in size
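H1299 (p53-null), stable ts p53-A138V + BP100-Luc; 1000 cells/well, Opti-MEM/10% FBS; cpd 4 pt, 1:5; 24 h, 37 deg C, 5% CO2; detection reagent 10 min RT; luminescence.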
Starred values were filed as active, the others as inactive; ? = inconclusive; · = not tested or not shown; [ ] = remark or other dose. Unless noted, calls come from the whole dose curve; as a rule, active = well fitted curve in the direction sought with a large enough effect; inconclusive = small, poorly fitted or top-dose-only effect, or another doubt; inactive = no such curve, though single readings can be large; an effect the other way counts as inactive or inconclusive.

SMILES	CtBP-E1A blk	Six1-Eya2 blk	Gal4-VP16 FLuc	RORg inh	p53 reactivation
O=C(O)/C=C/C(=O)N(CC1CCCO1)C1CC(=O)N(c2c(Cl)cccc2Cl)C1=O (stereo unspecified)	6.6	-2.0	1.8%	0.6%	-0.7%
Cn1c(=O)c2c(nc(NCc3ccc4c(c3)OCO4)n2Cc2ccccc2)n(C)c1=O	-16.8	-15.7	7.08µM*	-37.2%	-21.9%
NC(=S)N/N=C/c1ccc(-c2ccc([N+](=O)[O-])cc2)o1	-0.9	-27.8	?	7.08µM*	0.0%
Cc1c(N2C(=O)/C(=C3/C(=O)N(C)c4ccccc43)SC2=S)c(=O)n(-c2ccccc2)n1C	8.4	2.5	8.8%	7.94µM*	-2.4%
Cc1ccc(NC(=S)NCC(C)C)cc1	-1.8	11.6	11.2µM*	10µM*	?
O=C(CNS(=O)(=O)c1cccc(C(F)(F)F)c1)NC1CCCCCC1	2.7	7.9	·	·	0.6%
Cc1noc(C)c1-c1ccc2ncnc(NC(C)c3ccccc3)c2c1 (stereo unspecified)	·	·	-11.5%	-81.2%	·
Nc1nc2c(nc(Br)n2C2CC(O)C(CO)O2)c(=O)[nH]1 (stereo unspecified)	·	·	5.0%	21.3%	·
Cc1cn2c(=O)c(C(=O)NCc3ccc4c(c3)OCO4)cnc2s1	2.7	1.6	·	·	-3.1%
Cc1cc(Br)ccc1SCC(=O)N1CCN(S(=O)(=O)c2ccccc2)CC1	-1.4	-11.5	7.08µM*	?	3.1%
Cc1cccnc1Nc1nc(-c2ccccn2)cs1	-94.9*	-78.5*	?	0.0224µM*	?
Cc1nc2cc(N3CCN(C)CC3)c(NC(=O)Cc3ccccc3)cc2c(=O)n1Cc1ccccc1	1.9	-10.1	?	7.08µM*	?
CCCCCCCC/C=C\CCCCCCCCCCCC(=O)O	·	·	-1.3%	-1.4%	·
Cc1sc2ncnc(SCC(=O)NC(=O)c3cccn3C)c2c1C	-0.1	1.1	-7.0%	4.47µM*	-4.7%
Cc1noc(C)c1C(=O)Nc1nc2ccc(S(C)(=O)=O)cc2s1	-1.8	-0.9	11.2µM*	-31.7%	-2.2%
Cc1ccc2nc(-c3ccc(NS(C)(=O)=O)cc3)cc(-c3ccccc3)c2c1	-9.8	-8.4	22.4µM*	?	-10.1%
CCOc1ccccc1NC(=S)NCC1CCCO1 (stereo unspecified)	-10.2	0.8	?	11.2µM*	-5.3%
CC(C)CC(=O)N1CCN(c2ccc(NC(=O)c3ccco3)cc2)CC1	9.8	-1.7	24.2%	-6.2%	-6.4%
COc1ccc(Cl)cc1NC(=O)CN(C)CC(=O)Nc1cccc(S(=O)(=O)N2CCCC2)c1	0.8	-17.6	·	·	-5.9%
O=C(CS(=O)CC(=O)N(CC(=O)NC1CCCC1)c1ccc2c(c1)OCCO2)Nc1ccc(F)cc1 (stereo unspecified)	-2.8	1.6	-20.3%	35.9%	-4.5%
O=S(=O)(Nc1cc(S(=O)(=O)N2CCOCC2)ccc1NCC1CCCO1)c1ccc(F)cc1 (stereo unspecified)	17.1	-4.2	·	·	9.8%
Cc1ccc(-n2cc[nH]c2=S)c(C)c1	5.9	1.3	?	10µM*	-0.5%
CCN1C(=O)[C@H]2[C@@H](c3ccc(Cl)cc3)N3C(=O)CN(CC4CC4)C(=O)[C@@]3(Cc3ccccc3)[C@H]2C1=O	5.4	-6.2	-0.5%	4.4%	·
Cc1[nH]n(-c2ccccc2)c(=O)c1/C=N/Nc1nncc(-c2ccccc2)n1	-91.3*	-91.3*	0.0022µM*	0.0501µM*	?
Cc1ccc(Nc2nc(-c3ccc(O)c(O)c3)cs2)nc1	-28.1	0.0	6.31µM*	12.6µM*	15.7%
SMILES	CtBP-E1A blk	Six1-Eya2 blk	Gal4-VP16 FLuc	RORg inh	p53 reactivation
Cc1ccccc1NC(=S)N1CCN(c2ccccc2Cl)CC1	-3.0	-11.8	7.08µM*	7.08µM*	·
O=[N+]([O-])c1ccc(NNC(=S)Nc2ccc(F)cc2)cc1	16.4	-17.3	11.2µM*	?	28.2µM*
Oc1ccc(/C=N/NC(=S)NCc2ccco2)cc1	-5.2	-6.2	-10.4%	11.2µM*	-1.9%
O=C(Nc1cscc1S(=O)(=O)c1ccccc1)c1ccccc1Cl	0.7	6.7	18.6%	-19.1%	0.6%
C=CCn1c(-c2ccccc2)nc(=S)c2c1CCCC2	-16.2	-2.2	-4.5%	-26.2%	-3.4%
CCn1c(-c2nn(-c3ccccc3)ccc2=O)n[nH]c1=S	0.0	8.8	-14.3%[10 µM]	-21.8%	0.6%
CO[C@@H]1COC(=O)C/C=C\[C@H](C)[C@H](OC)COC(=O)[C@H](C)NC(=O)C/C=C\[C@H]1C	·	·	2.2%[10 µM]	1.5%[10 µM]	·
Cc1ccc(S(=O)(=O)NCc2ccc(C(=O)NC3CCCCC3)cc2)cc1	1.3	5.0	-1.5%	5.9%	-0.8%
Oc1c(Br)cc(Br)cc1C=NCc1ccc(F)cc1	6.6	-6.5	?	10µM*	15.8%
OCCCNc1nc(-c2ccccc2)c2cc(Br)ccc2n1	-2.3	14.8	7.9%	8.2%	-4.1%
O=C(N/N=C/C=C/c1ccccc1)c1cc2c(ccc3ccccc32)o1	-0.9	1.3	?	7.08µM*	-1.8%
Cc1ccc(-c2nc3ccccc3c(=O)n2NC(=O)COc2ccccc2)cc1	-10.8	-16.0	?	?	-4.0%
CC1CC(C)(C)NC(=S)N1CCCC(=O)NCCc1ccc(Cl)cc1 (stereo unspecified)	5.1	-0.5	?	12.6µM*	0.3%
Cc1ccccc1NC(=O)/C=C/c1ccc([N+](=O)[O-])s1	5.5	-9.9	3.16µM*	4.47µM*	-35.4%
Cc1ccc(C(C)(C)c2ccc(C)cc2)cc1	·	·	-9.5%	9.0%	·
CCNc1ncc2nc(CCc3ccccc3)c(=O)n(Cc3cccc(OC)c3)c2n1	·	·	-23.0%	-37.4%	·
CCOC(=O)c1sc2nc(C)[nH]c(=S)c2c1C	2.2	-3.5	0.794µM*	0.562µM*	0.2%
CN1c2ccsc2C(O)=C(C(=S)Nc2ccccc2)S1(=O)=O	3.7	1.0	?	10µM*	-5.5%
COc1nc(C)ccc1-c1noc(-c2cccnc2)n1	4.0	-1.4	-4.1%	14.1µM*	6.2%
CCCCC[C@H](O)/C=C/C=C\CCCCCCCCCC(=O)O	·	·	-9.9%	-18.8%	·
Cc1ccccc1CS(=O)(=O)Cc1ccc(C(=O)NCCc2ccccc2)o1	1.5	1.6	-4.9%	32.3%	6.6%
Oc1ccccc1/C=N/Nc1cc(N2CCCC2)nc(N2CCCC2)n1	0.0	?	?	11.2µM*	19.4%
Cc1oc(/C=N/NC(=O)CN(c2ccccc2Cl)S(C)(=O)=O)cc1Br	0.0	2.1	-6.3%	21.5%	-5.1%
NNC(=O)c1cc2ccccc2cc1O	-3.8	4.1	?	?	6.4%
O=C1CC(SC2=NCCS2)C(=O)N1c1cccc(Cl)c1Cl (stereo unspecified)	-0.3	-1.6	5.1%	19.9%	-2.2%
